# Active and inactive are the calls of the source.
# Experiments:
# Albumin (Bos taurus) = Albumin (Bos taurus) (UniProt P02769); experiment: bovine serum albumin binders on microarray, profiling panel, artefact control for SMM control protein annotation, biochemical, small-molecule microarray, Alexa647 label, 635/667 nm fluorescence (AID 1118); conditions: BSA-A647 binding, fluorescence 635 nm, higher = more signal;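 note: score merges 667 nm emission intensity and signal-to-noise per printed compound spot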
# Albumin (Bos taurus), sequence (P02769 whole entry, looked up): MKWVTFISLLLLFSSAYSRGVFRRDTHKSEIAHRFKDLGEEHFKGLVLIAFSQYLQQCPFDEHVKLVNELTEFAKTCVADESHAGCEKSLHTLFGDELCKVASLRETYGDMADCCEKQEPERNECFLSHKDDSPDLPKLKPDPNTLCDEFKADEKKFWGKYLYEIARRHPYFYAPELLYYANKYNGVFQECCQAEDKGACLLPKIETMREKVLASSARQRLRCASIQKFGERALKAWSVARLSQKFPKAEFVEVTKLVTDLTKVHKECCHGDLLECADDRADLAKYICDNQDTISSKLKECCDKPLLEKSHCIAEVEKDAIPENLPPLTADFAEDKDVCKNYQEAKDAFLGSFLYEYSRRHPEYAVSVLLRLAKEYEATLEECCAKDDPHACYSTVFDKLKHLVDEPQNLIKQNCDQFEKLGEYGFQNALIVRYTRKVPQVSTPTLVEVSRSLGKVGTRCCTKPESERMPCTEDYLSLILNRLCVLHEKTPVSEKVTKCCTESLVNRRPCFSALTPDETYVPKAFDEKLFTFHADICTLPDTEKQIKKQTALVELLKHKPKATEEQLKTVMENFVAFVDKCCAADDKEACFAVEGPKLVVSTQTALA
# [1] = small-molecule microarray binders of probe aXIP, primary screen, biochemical, NeuroSMM set, 635/667 nm fluorescence (AID 1119); conditions: higher = more signal, called active from +8 up or from −8 down;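 note: probe is the protein aXip251-270 applied at 1 µg/mL to compound-printed slides; binding of probe to printed compounds measured as 667 nm fluorescence plus signal to noise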
# [2] = small-molecule binders of probe aNOTCH3, primary screen, biochemical, small-molecule microarray, 635/667 nm fluorescence (AID 1120); conditions: higher = more signal;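 note: probe is a biotin-tagged antibody raised against NOTCH3 rather than NOTCH3 protein; score merges spot fluorescence near 667 nm with spot signal to noise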
# [3] = small-molecule binders of probe aNOTCH2, primary screen, biochemical, small-molecule microarray, 635/667 nm fluorescence (AID 1121); conditions: higher = more signal;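 note: score merges feature fluorescence read at 667 nm with its signal to noise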
# [4] = biological target: Carbonic anhydrase 2 (Homo sapiens) (UniProt P00918); experiment: CAII small-molecule binders, profiling panel, biochemical, small-molecule microarray, Alexa647-labelled CAII (AID 1122); conditions: CAII-A647 binding fluorescence, higher = more signal
# [5] = COS7 lysate on small-molecule microarray, probe aHis, 635 nm (AID 1123); conditions: COS7 cell lysate, fluorescence, higher = more signal;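 note: z-score combines 667nm fluorescence intensity with signal-to-noise per printed compound spot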
# [6] = compound binding in COS7 lysate, probe aLAP1, primary screen, cell lysate, small-molecule microarray (AID 1124); conditions: probe aLAP1, fluorescence, higher = more signal;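 note: lysate comes from COS7 cells expressing LAP1 and is applied at 0.3 µg/mL; score merges spot fluorescence near 667 nm with signal-to-noise over triplicate slides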
# Sam68 (KHDRBS1) = experiment: Sam68 small-molecule binders, primary screen, biochemical, small-molecule microarray, 635 nm fluorescence (AID 1125); conditions: small-molecule microarray binding, higher = more signal;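 note: score merges 667 nm channel intensity with signal to noise over triplicate slides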
# [7] = system: Chordin-like protein 2 (CHRDL2); experiment: CHRDL2 small-molecule binders, primary screen, biochemical, small-molecule microarray, 635 nm fluorescence (AID 1126); conditions: small-molecule microarray binding, fluorescence 635 nm; higher = more signal;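 note: printed compound slides probed with Chrdl2 protein at 4 µg/mL for 1 h at 4 C; score merges 667 nm emission intensity with signal to noise over three replicate slides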
# [8] = biological target: Concanavalin-A (Canavalia ensiformis) (UniProt P02866); experiment: ConA small-molecule binders, primary screen, artefact control for SMM control protein annotation, biochemical, small-molecule microarray, Alexa647 label, 635 nm (AID 1127); conditions: ConA-A647 binding fluorescence, higher = more signal;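 note: z combines 667 nm emission intensity with signal-to-noise across three replicate slides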
# Concanavalin-A (Canavalia ensiformis), sequence (P02866 whole entry, looked up): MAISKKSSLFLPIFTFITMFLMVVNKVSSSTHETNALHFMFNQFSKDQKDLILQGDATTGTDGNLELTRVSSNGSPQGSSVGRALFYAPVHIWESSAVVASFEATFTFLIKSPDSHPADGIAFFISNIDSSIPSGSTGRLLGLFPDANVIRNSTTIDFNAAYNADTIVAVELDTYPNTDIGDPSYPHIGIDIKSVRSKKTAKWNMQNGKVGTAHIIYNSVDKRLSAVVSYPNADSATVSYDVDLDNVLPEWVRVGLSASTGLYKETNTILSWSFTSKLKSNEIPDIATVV
SMILES,composite z-score (Albumin (Bos taurus)),composite Z-score [1],composite z-score [2],composite z-score [3],composite z-score [4],composite z-score [5],composite z-score [6],composite z-score (Sam68 (KHDRBS1)),composite z-score [7],composite z-score [8]
COCCOC(=O)N1C(=O)[C@@]2(c3cc(C#CC4(O)CCCCCC4)ccc31)[C@H](C(=O)NC[C@H](O)c1ccccc1)[C@H]1C(=O)O[C@H](c3ccccc3)[C@H](c3ccccc3)N1[C@@H]2c1ccc(O)cc1,0.456,-0.275 (inactive),-0.0362,-0.0846,0.618,1.51,1.42,1.16,-0.112,1.09
CO[C@H]1O[C@H](CO)[C@@H](OC(=O)Nc2ccc(C(F)(F)F)cc2)[C@H](OC(=O)Nc2ccccc2-c2ccccc2)[C@@H]1OC(=O)Nc1ccccc1-c1ccccc1,0.816,0.0336 (inactive),0.387,-0.0496,0.647,2.21,0.818,1.29,0.102,1.15
C=C(COC)/C(=C/C[C@H](OC(=O)c1ccncc1)c1ccc(OCCO)cc1)c1cc(C(=O)OC)ccc1OC,0.401,0.3 (inactive),0.325,-0.123,0.357,1.39,0.84,1.26,0.249,0.952
C=C(/C(=C/C[C@H](OC(=O)c1ccncc1)c1ccccc1OCCO)c1cc(C(=O)OC)ccc1OC)C(C)C,0.407,-0.104 (inactive),-0.0288,-0.102,0.453,0.537,-0.0576,1.06,0.33,0.737
COCCOC(=O)N1C(=O)[C@@]2(c3cc(C#CC4=CCCCC4)ccc31)[C@H](c1ccc(OCCO)cc1)N1[C@H](c3ccccc3)[C@H](c3ccccc3)OC(=O)[C@H]1[C@@H]2C(=O)N1CCCCCCC1,0.263,2 (inactive),0.809,0.0784,0.623,2.41,0.903,1.3,0.91,1.11
COC(=O)C(CC#Cc1ccc2c(c1)[C@]1(C(=O)N2)[C@H](c2ccc(O)cc2)N2[C@H](c3ccccc3)[C@H](c3ccccc3)OC(=O)[C@H]2[C@@H]1C(=O)N1CCc2cc(OC)c(OC)cc2C1)C(=O)OC,-0.1,0.33 (inactive),0.0032,-0.125,0.366,1.72,1.05,1.32,0.64,1.12
CCCCC=C[C@@H](NC(=O)c1ccc(C(F)(F)F)cc1)c1ccccc1,-0.81,0.734 (inactive),-0.165,-0.125,-0.273,0.0379,-0.0554,-0.0265,-0.94,-0.792
C=CCC(OC(C)=O)[C@@H]1[C@@H](N(Cc2ccc(-c3cccc(C(F)(F)F)c3)o2)C(=O)Cc2ccc(OC)cc2)c2cc(OCCCO)ccc2N1C(=O)c1ccc2ccccc2n1 (stereo not given in full),-0.739,-0.117 (inactive),-0.0311,-0.0956,-0.165,0.516,-0.136,-1.29,0.763,-0.388
C#CCN(C/C=C/c1ccccc1)[C@H](CO[Si](C)(C)C(C)(C)C)c1ccccc1,0.491,-0.12 (inactive),-0.125,-0.229,-0.33,-0.0873,0.0021,0.102,-0.167,-0.111
C=CC[C@@]12N=C(c3ccc(OCCCO)cc3)O[C@@H]1c1ccccc1N(Cc1ccccc1)C2=O,0.0349,0.407 (inactive),0.405,0.14,0.463,3.15,0.532,1.3,1.43,1.02
NCCCC[C@@H]1NC(=O)[C@H]2C[C@@H](C(=O)NCc3ccc(F)cc3)[C@@H](c3ccc(O)cc3)N2C1=O,-0.135,0.744 (inactive),0.125,-0.0531,0.738,2.18,0.313,1.19,0.521,1.13
CCOC(=O)C[C@H]1[C@H](OC(=O)c2ccc(-c3ccccc3)cc2)[C@@H](NC(=O)c2ccc3ccccc3c2)c2cc(OCCCO)ccc2N1C(=O)c1ccccc1,0.571,1.03 (inactive),0.0351,-0.132,0.119,0.916,0.14,1.16,-0.126,0.353
CCCCN1CC=CC23O[C@@H]4C=CCOC(=O)[C@@H]4[C@H]2C(=O)N(CCO)[C@@H]3C1=O (stereo not given in full),-0.852,-0.483 (inactive),0.177,-0.185,0.85,-0.291,-0.217,-0.779,-1.68,-1.09
CCC[C@@H]1[C@@H](Sc2ccccc2)[C@@H](C(=O)O)[C@H](c2ccc(C)cc2)N1S(=O)(=O)c1ccc(C)cc1,0.771,0.398 (inactive),0.322,-0.0794,0.594,2.65,1.39,1.33,-0.432,1.23
CCOC(=O)C1=CC[C@@H](c2ccccc2Cl)N(S(=O)(=O)c2ccc(C)cc2)[C@H]1c1cccc(OC)c1,0.453,-0.161 (inactive),-0.014,-0.115,0.304,0.878,-0.151,0.371,-0.0126,0.577
C=CCC(OC(C)=O)[C@@H]1[C@@H](N(Cc2cc3ccccc3o2)C(=O)Cc2ccc(OC)cc2)c2cc(OCCCO)ccc2N1C(=O)Cc1ccc(OC)cc1 (stereo not given in full),-0.477,-0.188 (inactive),-0.0711,-0.153,0.426,-0.188,0.107,-0.0765,0.208,-0.395
C=CCC(OC(C)=O)[C@@H]1[C@@H](N(Cc2ccc(-c3cccc(C(F)(F)F)c3)o2)C(=O)Cc2ccc(F)cc2)c2cc(OCCCO)ccc2N1C(=O)c1ccc2ccccc2c1 (stereo not given in full),-0.229,-0.0127 (inactive),-0.0813,-0.117,-0.351,0.0261,-0.211,-0.749,-0.0715,-1.35
CCCCC(=C=CC[C@@H](O)c1cccc(OCCO)c1)C[C@@H](O)COCc1ccccc1,0.59,0.196 (inactive),-0.158,-0.104,0.441,0.696,0.117,-0.121,-0.598,-0.302
COC(=O)[C@@H]1N=C(c2ccc(OCCCO)cc2)O[C@@H]1c1ccccc1CN=[N+]=[N-],0.273,0.443 (inactive),0.181,-0.0162,0.552,1.18,-0.0169,0.513,-0.689,0.116
COCC(=C=CC[C@@H](O)c1ccc(OCCO)cc1)C[C@@H](O)COCc1ccccc1,0.769,-0.727 (inactive),0.0528,-0.0796,0.805,2.3,0.686,1.28,0.0466,0.547
CC(C)C[C@@H]1NC(=O)[C@H]2C[C@@H](C(=O)NCCCCCNC(=O)CS)[C@@H](c3ccc(O)cc3)N2C1=O,-0.796,0.0136 (inactive),-0.171,-0.144,0.414,2.08,0.873,1.31,0.795,0.885
COCCOC(=O)N1C(=O)[C@@]2(c3cc(C#CCCO)ccc31)[C@H](c1ccccc1OCCO)N1[C@H](c3ccccc3)[C@H](c3ccccc3)OC(=O)[C@H]1[C@@H]2C(=O)N1CCc2cc(OC)c(OC)cc2C1,0.329,0.339 (inactive),0.0562,-0.101,0.4,1.85,1.02,1.31,0.469,1.09
